Source: PubChem BioAssay AID1259422 (The Scripps Research Institute Molecular Screening Center, 2018)
Hit rate of the full screen: of about 640,000 compounds, about 9,300 (1.5%) were called active. Many of the other results were omitted from the sample, so actives are more common in it than they were. Unmarked numbers belong to inactive results. Rule as the data show it: active = inhibition above about 32%; inactive = the rest.

Experiment: TEAD-YAP interaction inhibition, primary screen, TEAD-YAP interaction inhibitor project, luminescence, HEK-TIYL cells (AID 1259422);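 also: 0% = median of test compound wells and 100% = reference inhibitor wells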
Conditions: TEAD-Gal4/YAP UAS-luciferase luminescence, at 9.12 µM, stronger effect = higher value
For `COc1ccc(C(c2sc3ncnn3c2O)N2CC(C)OC(C)C2)cc1` (stereo not drawn), the inhibition was 10.7%.
`O=S(=O)(Nc1cccc2cccnc12)c1ccc(S(=O)(=O)N2CCCCC2)cc1` showed an inhibition of 23.6%.
In the case of `CCC(=O)N[C@@H]1c2ccccc2C2(CCN(Cc3cn[nH]c3-c3ccccc3)CC2)[C@H]1OC`, the inhibition is reported as -3.33%.
In the case of `COC(=O)CCCC(=O)N1CCOCCOCCN(C(=O)CCCC(=O)OC)CCOCCOCC1`, the inhibition is reported as 7.88%.
With `CCCOC(=O)c1[nH]c2c(c1C)C(=O)CC(c1cccs1)C2` (stereo not drawn) the inhibition was 54.8% (active).
With `CCOc1cc2c(cc1OCC)C(c1cc(OC)ccc1F)NCC2` (stereo not drawn) the inhibition was 4.41%.
In the case of `Cc1ccc(/C=C/C(=O)N2CCN(c3ccc([N+](=O)[O-])cc3)CC2)cc1`, the inhibition is reported as 2.02%.
In the case of `CC(=O)c1ccc(N2Cc3ccccc3C2)cc1`, the inhibition is reported as 38.4% (active).
With `Cc1cc(NC(=O)c2cccn(OCc3ccc(F)cc3)c2=O)no1` the inhibition was -2.96%.
In the case of `O=C(Nc1ccc(Oc2ccccc2)cc1)c1ccc(F)c(S(=O)(=O)N2CCc3ccccc3C2)c1`, the inhibition is reported as -0.62%.
In the case of `CCOc1ccc(C(=O)NCC(=O)OCC#N)cc1`, the inhibition is reported as 0.54%.
With `CCOC(=O)c1c(NC(=O)CSc2nnc(CNC(=O)c3ccc([N+](=O)[O-])cc3)n2CCc2ccccc2)sc2c1CCCCC2` the inhibition was -6.86%.
With `COc1ccc(-n2nnnc2-c2nc3ccccc3s2)cc1` the inhibition was 74.2% (active).
`N#C/C(=C\c1ccc(-c2ccc(S(N)(=O)=O)cc2)o1)C(N)=O` showed an inhibition of -6.41%.
With `c1ccc2nc(-c3nc4ccccc4s3)ccc2c1` the inhibition was 50.1% (active).
`O=C(NCCc1ccccc1)C(=O)Nc1ccccc1F` showed an inhibition of -44.1%.
In the case of `O=C(c1ccc(Nc2nccc(-c3ccc4c(=O)[nH]c(C5CC5)nc4c3)n2)cc1)N1CCCC1`, the inhibition is reported as -6.26%.
In the case of `O=C(CSCC(=O)Nc1ccc2ccccc2c1)NCC1CCCO1` (stereo not drawn), the inhibition is reported as -13.5%.
With `Cc1ccc(Cc2cnc(NC(=O)CCl)s2)cc1` the inhibition was 24.8%.
Compound `Cc1ccc(-c2cnn3c(NCc4ccc5c(c4)OCO5)ccnc23)cc1` has an inhibition of -8.18%.
In the case of `COC(=O)C1=C(C)N(CC2CCCO2)C(=O)/C1=C\c1cc(C)n(-c2cccc(C)c2)c1C` (stereo not drawn), the inhibition is reported as 0.89%.
With `CCOc1ccccc1C(=O)NCc1ccc2c(c1)cc(C)n2C` the inhibition was 51.1% (active).
In the case of `CC(Cl)/C(O)=C(\C#N)c1nc2ccccc2[nH]1` (stereo not drawn), the inhibition is reported as -6.03%.
With `O=c1oc2cc(Cl)ccc2n1C(c1ccccc1)(c1ccccc1)c1ccccc1` the inhibition was -6.71%.
Work on `O=C(O)c1cccc(OCC(O)Cn2cnc3ccccc32)c1` (stereo not drawn) yielded an inhibition of 10%.
`O=C(Nc1cc(Cl)cc(Cl)c1)c1cccs1` showed an inhibition of -3.5%.
In the case of `Cc1cnc(Nc2ccc(N3CCOCC3)cc2)nc1Nc1ccccc1-c1ncn[nH]1`, the inhibition is reported as 68.8% (active).
`COc1ccc2oc(=O)c(S(=O)(=O)c3ccc(C)cc3)cc2c1` showed an inhibition of 7.59%.
